{"source": "the supplement of paper PMC11219838", "note": "Values without a mark were called inactive."}
{"system": "Meloidogyne hapla J2", "test": "proportion of mobile M. hapla J2 relative to DMSO control (fraction of DMSO control); higher = more viable, less nematicidal, active = 0.7 or less", "settings": "60 µM; 5 days; temperature: 20 °C", "how_it_was_run": "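Sealed 96-well plates, each well holding around 25 M. hapla J2 in distilled water with compound pinned to 60 µM final (0.6% v/v DMSO), were shaken at 200 rpm for 5 days at 20 °C. Then 2 µL of 1 M NaOH was added to each well. Microscope-scored mobility was normalised to the mean of DMSO-only wells from the same plate. Eight such wells were on each plate, and the two biological replicates were averaged.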"}
{"smiles": "Cc1ccc(OCc2nc(-c3ccncc3)no2)cc1C", "proportion of mobile M. hapla J2": 1.03}
{"smiles": "Cc1ccc(OCc2nc(-c3ccccn3)no2)cc1C", "proportion of mobile M. hapla J2": 1.01}
{"smiles": "Clc1cccc(OCc2nc(-c3ccncc3)no2)c1", "proportion of mobile M. hapla J2": 0.85}
{"smiles": "O=C(Nc1ccccc1-c1nc(-c2cccnc2)no1)c1ccc(Cl)cc1", "proportion of mobile M. hapla J2": 0.98}
{"smiles": "COc1ccccc1NC(=O)CSc1nnc(-c2ccccc2)o1", "proportion of mobile M. hapla J2": 1.04}
{"smiles": "Cc1cc(C)c(OCc2nc(-c3ccncc3)no2)c(C)c1", "proportion of mobile M. hapla J2": 0.938}
{"smiles": "Cc1cccc(OC(C)c2nc(-c3ccncc3)no2)c1", "note": "(stereo not drawn)", "proportion of mobile M. hapla J2": 0.988}
{"smiles": "Cn1c(SCc2nc(-c3ccc(Br)cc3)no2)nnc1-c1ccco1", "proportion of mobile M. hapla J2": 0.835}
{"smiles": "Cc1ccccc1OCc1nc(-c2ccc(F)cc2)no1", "proportion of mobile M. hapla J2": 0.909}
{"smiles": "COc1nc(C)ccc1-c1noc(-c2ccccc2C)n1", "proportion of mobile M. hapla J2": "0.668 (active)"}
{"smiles": "Fc1cccc(Cl)c1CSc1nnc(-c2ccccc2)o1", "proportion of mobile M. hapla J2": 1}
{"smiles": "Cc1ccc(OCc2nc(-c3ccc(Cl)cc3)no2)cc1C", "proportion of mobile M. hapla J2": 1.05}
{"smiles": "O=C(CSc1nnc(-c2ccco2)o1)Nc1ccc(Br)cc1", "proportion of mobile M. hapla J2": 1.05}
{"smiles": "CCc1ccc(NC(=O)CSc2nnc(-c3ccco3)o2)cc1", "proportion of mobile M. hapla J2": 0.899}
{"smiles": "COc1nc(C)ccc1-c1noc(-c2ccc(Cl)cc2)n1", "proportion of mobile M. hapla J2": 0.832}
{"smiles": "CCSc1nnc(-c2ccc(Cl)cc2Cl)o1", "proportion of mobile M. hapla J2": "0.607 (active)"}
{"smiles": "Clc1ccc(-c2nnc(SCc3ccccc3)o2)c(Cl)c1", "proportion of mobile M. hapla J2": 0.957}
{"smiles": "O=C(CSc1nnc(-c2ccc(Cl)cc2)o1)NC1CC2CCC1C2", "note": "(stereo not drawn)", "proportion of mobile M. hapla J2": "0.693 (active)"}
{"smiles": "Brc1ccc(OCc2nc(-c3cccs3)no2)cc1", "proportion of mobile M. hapla J2": 0.963}
{"smiles": "Cc1ccc(-c2nc(-c3ccc(C(F)(F)F)cc3)no2)cc1", "proportion of mobile M. hapla J2": 0.952}
{"smiles": "CCOc1ccc(NC(=O)CSc2nnc(-c3ccncc3)o2)cc1", "proportion of mobile M. hapla J2": 0.897}
{"smiles": "Cc1cc(OCc2nc(-c3cccnc3)no2)ccc1Cl", "proportion of mobile M. hapla J2": 0.942}
{"smiles": "O=C(NCc1cccnc1)c1ccccc1-c1nc(-c2ccccc2Cl)no1", "proportion of mobile M. hapla J2": 0.771}
{"smiles": "CC(=O)Nc1ccc(NC(=O)c2ccccc2-c2nc(-c3ccccc3Cl)no2)cc1", "proportion of mobile M. hapla J2": 0.866}
{"smiles": "O=C(CSc1nnc(-c2ccc(Cl)cc2)o1)Nc1nccs1", "proportion of mobile M. hapla J2": 0.917}
{"smiles": "Fc1ccccc1-c1nc(-c2ccccc2)no1", "proportion of mobile M. hapla J2": 0.991}
{"smiles": "Clc1ccc(CSc2nnc(-c3ccccc3Cl)o2)cc1", "proportion of mobile M. hapla J2": 0.888}
{"smiles": "c1ccc(-c2noc(COc3ccc4c(c3)CCCC4)n2)cc1", "proportion of mobile M. hapla J2": 0.923}
{"smiles": "COc1ccc(C(=O)CSc2nnc(-c3ccccc3)o2)cc1", "proportion of mobile M. hapla J2": 0.987}
{"smiles": "Cc1cccc(-c2noc(COc3ccc(C)cc3C)n2)c1", "proportion of mobile M. hapla J2": 1.09}
{"smiles": "CCOc1ccc(-c2nc(-c3ccc(C)cc3)no2)cc1", "proportion of mobile M. hapla J2": 0.966}
{"smiles": "N#Cc1cccc(CSc2nnc(-c3ccncc3)o2)c1", "proportion of mobile M. hapla J2": 0.745}
{"smiles": "O=C(CSc1nnc(-c2ccccc2)o1)Nc1cccc(Br)c1", "proportion of mobile M. hapla J2": 1.05}
{"smiles": "CCOc1ccccc1-c1nc(-c2ccc(NC(=O)Cc3ccccc3OC)cc2)no1", "proportion of mobile M. hapla J2": 1.04}
{"smiles": "Cc1ccc(-c2noc(COc3ccc(Cl)c(C)c3)n2)cc1", "proportion of mobile M. hapla J2": 0.905}
{"smiles": "O=C(Nc1ccccc1-c1nc(-c2ccncc2)no1)c1ccc(Cl)cc1", "proportion of mobile M. hapla J2": 0.909}
{"smiles": "CC(Sc1nnc(-c2ccccc2)o1)C(=O)Nc1nccs1", "note": "(stereo not drawn)", "proportion of mobile M. hapla J2": 1}
{"smiles": "COc1ccc(-c2nnc(SCC(=O)Nc3ccc(Br)cc3C(C)C)o2)cc1", "proportion of mobile M. hapla J2": 1}
{"smiles": "O=C(Nc1ccc(-c2noc(COc3ccccc3)n2)cc1)c1ccc(F)cc1", "proportion of mobile M. hapla J2": 1.03}
{"system": "Caenorhabditis elegans dauer (daf-2(e1370))", "test": "proportion of mobile C. elegans dauer larvae relative to DMSO control (fraction of DMSO control); higher = more viable, less nematicidal, active = 0.63 or less; extreme values may be limits of the assay", "settings": "60 µM; 5 days; temperature: 20 °C", "how_it_was_run": "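The proportion of mobile worms, relative to DMSO wells, was scored by dissection microscope and averaged over two biological replicates. Worms were C. elegans dauers, about 20 per well in liquid NGM in 96-well plates, generated from synchronized larvae on MYOB plates with E. coli OP50 at 25 °C for 48 h. They were treated with compound pinned to 60 µM final (0.6% v/v DMSO) and kept in sealed plates shaken at 200 rpm for 5 days at 20 °C.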"}
{"smiles": "Cc1ccc(OCc2nc(-c3ccncc3)no2)cc1C", "proportion of mobile C. elegans dauer larvae": 1}
{"smiles": "Cc1ccc(OCc2nc(-c3ccccn3)no2)cc1C", "proportion of mobile C. elegans dauer larvae": 1}
{"smiles": "Clc1cccc(OCc2nc(-c3ccncc3)no2)c1", "proportion of mobile C. elegans dauer larvae": 1}
{"smiles": "O=C(Nc1ccccc1-c1nc(-c2cccnc2)no1)c1ccc(Cl)cc1", "proportion of mobile C. elegans dauer larvae": 1}
{"smiles": "COc1ccccc1NC(=O)CSc1nnc(-c2ccccc2)o1", "proportion of mobile C. elegans dauer larvae": 1}
{"smiles": "Cc1cc(C)c(OCc2nc(-c3ccncc3)no2)c(C)c1", "proportion of mobile C. elegans dauer larvae": 1}
{"smiles": "Cc1cccc(OC(C)c2nc(-c3ccncc3)no2)c1", "note": "(stereo not drawn)", "proportion of mobile C. elegans dauer larvae": 0.85}
{"smiles": "Cn1c(SCc2nc(-c3ccc(Br)cc3)no2)nnc1-c1ccco1", "proportion of mobile C. elegans dauer larvae": 1}
{"smiles": "Cc1ccccc1OCc1nc(-c2ccc(F)cc2)no1", "proportion of mobile C. elegans dauer larvae": 1}
{"smiles": "COc1nc(C)ccc1-c1noc(-c2ccccc2C)n1", "proportion of mobile C. elegans dauer larvae": 1}
{"smiles": "Fc1cccc(Cl)c1CSc1nnc(-c2ccccc2)o1", "proportion of mobile C. elegans dauer larvae": 0.977}
{"smiles": "Cc1ccc(OCc2nc(-c3ccc(Cl)cc3)no2)cc1C", "proportion of mobile C. elegans dauer larvae": 1}
{"smiles": "O=C(CSc1nnc(-c2ccco2)o1)Nc1ccc(Br)cc1", "proportion of mobile C. elegans dauer larvae": 1}
{"smiles": "CCc1ccc(NC(=O)CSc2nnc(-c3ccco3)o2)cc1", "proportion of mobile C. elegans dauer larvae": 1}
{"smiles": "COc1nc(C)ccc1-c1noc(-c2ccc(Cl)cc2)n1", "proportion of mobile C. elegans dauer larvae": 1}
{"smiles": "CCSc1nnc(-c2ccc(Cl)cc2Cl)o1", "proportion of mobile C. elegans dauer larvae": "0 (active)"}
{"smiles": "Clc1ccc(-c2nnc(SCc3ccccc3)o2)c(Cl)c1", "proportion of mobile C. elegans dauer larvae": 1}
{"smiles": "O=C(CSc1nnc(-c2ccc(Cl)cc2)o1)NC1CC2CCC1C2", "note": "(stereo not drawn)", "proportion of mobile C. elegans dauer larvae": 1}
{"smiles": "Brc1ccc(OCc2nc(-c3cccs3)no2)cc1", "proportion of mobile C. elegans dauer larvae": 1}
{"smiles": "Cc1ccc(-c2nc(-c3ccc(C(F)(F)F)cc3)no2)cc1", "proportion of mobile C. elegans dauer larvae": "0.5 (active)"}
{"smiles": "CCOc1ccc(NC(=O)CSc2nnc(-c3ccncc3)o2)cc1", "proportion of mobile C. elegans dauer larvae": 1}
{"smiles": "Cc1cc(OCc2nc(-c3cccnc3)no2)ccc1Cl", "proportion of mobile C. elegans dauer larvae": 1}
{"smiles": "O=C(NCc1cccnc1)c1ccccc1-c1nc(-c2ccccc2Cl)no1", "proportion of mobile C. elegans dauer larvae": 1}
{"smiles": "CC(=O)Nc1ccc(NC(=O)c2ccccc2-c2nc(-c3ccccc3Cl)no2)cc1", "proportion of mobile C. elegans dauer larvae": 1}
{"smiles": "O=C(CSc1nnc(-c2ccc(Cl)cc2)o1)Nc1nccs1", "proportion of mobile C. elegans dauer larvae": 1}
{"smiles": "Fc1ccccc1-c1nc(-c2ccccc2)no1", "proportion of mobile C. elegans dauer larvae": 1}
{"smiles": "Clc1ccc(CSc2nnc(-c3ccccc3Cl)o2)cc1", "proportion of mobile C. elegans dauer larvae": 1}
{"smiles": "c1ccc(-c2noc(COc3ccc4c(c3)CCCC4)n2)cc1", "proportion of mobile C. elegans dauer larvae": 1}
{"smiles": "COc1ccc(C(=O)CSc2nnc(-c3ccccc3)o2)cc1", "proportion of mobile C. elegans dauer larvae": 1}
{"smiles": "Cc1cccc(-c2noc(COc3ccc(C)cc3C)n2)c1", "proportion of mobile C. elegans dauer larvae": 1}
{"smiles": "CCOc1ccc(-c2nc(-c3ccc(C)cc3)no2)cc1", "proportion of mobile C. elegans dauer larvae": "0.5 (active)"}
{"smiles": "N#Cc1cccc(CSc2nnc(-c3ccncc3)o2)c1", "proportion of mobile C. elegans dauer larvae": 1}
{"smiles": "O=C(CSc1nnc(-c2ccccc2)o1)Nc1cccc(Br)c1", "proportion of mobile C. elegans dauer larvae": 1}
{"smiles": "CCOc1ccccc1-c1nc(-c2ccc(NC(=O)Cc3ccccc3OC)cc2)no1", "proportion of mobile C. elegans dauer larvae": 1}
{"smiles": "Cc1ccc(-c2noc(COc3ccc(Cl)c(C)c3)n2)cc1", "proportion of mobile C. elegans dauer larvae": 1}
{"smiles": "O=C(Nc1ccccc1-c1nc(-c2ccncc2)no1)c1ccc(Cl)cc1", "proportion of mobile C. elegans dauer larvae": 1}
{"smiles": "CC(Sc1nnc(-c2ccccc2)o1)C(=O)Nc1nccs1", "note": "(stereo not drawn)", "proportion of mobile C. elegans dauer larvae": 1}
{"smiles": "COc1ccc(-c2nnc(SCC(=O)Nc3ccc(Br)cc3C(C)C)o2)cc1", "proportion of mobile C. elegans dauer larvae": 1}
{"smiles": "O=C(Nc1ccc(-c2noc(COc3ccccc3)n2)cc1)c1ccc(F)cc1", "proportion of mobile C. elegans dauer larvae": 1}
